An excerpt weighted towards active compounds, which were near 3.1% of everything screened.
Tau fibril FP: qHTS for Inhibitors of Tau Fibril Formation, Fluorescence Polarization; Microtubule-associated protein tau (Homo sapiens), P10636; K18 P301L tau heparin fibrillization, Alexa594 FP, 6 h; Potency, µM (titrated, usually from 57.7 µM), hits mostly inhibitors; actives 0.39% (n = 280,000); also: nearly all actives have a fitted effect of over 55% in size
Target sequence (P10636 561-689 P618L limits assumed): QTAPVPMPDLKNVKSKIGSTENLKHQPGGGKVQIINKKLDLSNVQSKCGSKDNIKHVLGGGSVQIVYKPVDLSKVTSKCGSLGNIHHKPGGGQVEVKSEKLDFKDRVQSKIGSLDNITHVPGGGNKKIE
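Heparin (20 uM) drove fibril formation of recombinant tau K18 P301L, 15 uM unlabeled with 0.24 uM Alexa 594 label, for 6 hr at 37 C in 100 mM sodium acetate pH 7. Fluorescence polarization (555/632 nm) read 1 hr after 30 uM ThT.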
TRb-SRC2 inh: qHTS for Inhibitors of the Interaction of Thyroid Hormone Receptor and Steroid Receptor Coregulator 2; TRbeta-SRC2 peptide binding, fluorescence polarization; receptor liganded with 1 µM T3; Potency, µM (highest dose often 106 µM), usual class: inhibitors; actives 0.065% (n = 280,000); AID 1469, 2008; also: nearly all actives have a fitted effect of over 50% in size
Target sequence (P10828 whole entry, looked up): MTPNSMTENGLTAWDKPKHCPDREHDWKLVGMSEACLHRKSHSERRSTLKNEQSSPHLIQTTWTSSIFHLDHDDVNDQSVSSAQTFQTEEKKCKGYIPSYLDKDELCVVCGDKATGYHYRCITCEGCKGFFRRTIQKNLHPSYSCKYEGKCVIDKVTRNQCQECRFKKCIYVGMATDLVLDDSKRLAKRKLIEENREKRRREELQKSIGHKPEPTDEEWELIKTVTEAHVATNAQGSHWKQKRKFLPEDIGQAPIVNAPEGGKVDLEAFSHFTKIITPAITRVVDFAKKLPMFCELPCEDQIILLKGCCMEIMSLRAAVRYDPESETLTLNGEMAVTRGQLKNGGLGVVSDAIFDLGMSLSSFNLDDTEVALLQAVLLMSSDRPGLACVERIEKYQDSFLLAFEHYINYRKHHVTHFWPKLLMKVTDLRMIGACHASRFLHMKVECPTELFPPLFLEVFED
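Fluorescence polarization of 20 nM Texas Red SRC2 peptide (20-aa NR interaction domain) bound to 0.6 uM human TRb ligand-binding domain, with 1 uM T3, after 5 hr at ambient temperature; inhibition seen as decreased polarization.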
Tau fluor cs: Counterscreen qHTS for Inhibitors of Tau Fibril Formation, Fluorescence Polarization | tau K18 P301L Alexa594 fluorescence, heparin fibrillization | Potency, µM (highest dose often 57.7 µM) | actives 0.93% (n = 280,000) | AID 1463, 2008; also: nearly all actives have a fitted effect of over 55% in size
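Human tau K18 P301L (15 uM unlabeled, 0.24 uM Alexa 594-labeled) in 100 mM sodium acetate pH 7 with 20 uM heparin, 6 hr at 37 C. ThT 30 uM added, 1 hr ambient; Alexa 594 FP and total fluorescence read at 555/632 nm.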
TR SRC2 fluor cs: Total Fluorescence Counterscreen for Inhibitors of the Interaction of Thyroid Hormone Receptor and Steroid Receptor Coregulator 2; Potency, µM (doses to about 106 µM); AID 1479, 2009; actives 0.29% (n = 280,000); TRb/SRC2 Texas Red total fluorescence interference; active = well fitted curve in either direction with a large enough effect; inconclusive = small, poorly fitted or top-dose-only effect
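Flags fluorescent or light-absorbing compounds by total fluorescence, S + 2P, at 555 nm excitation and 632 nm emission. Mixture: 20 nM Texas Red SRC2 peptide, 0.6 uM human TRb LBD, 1 uM T3, 5% DMSO; compound exposure 5 h at ambient temperature.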
Tau ThT inhib: qHTS for Inhibitors of Tau Fibril Formation, Thioflavin T Binding. Microtubule-associated protein tau (Homo sapiens), P10636. recombinant tau K18 P301L (four-repeat tau fragment), heparin-induced fibrillization, ThT fluorescence. Potency, µM (titrated, usually from 57.4 µM), most hits filed as inhibitors. actives 2.1% (n = 270,000). AID 1460, 2008; also: nearly all actives have a fitted effect of over 55% in size
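In this qHTS, human K18 P301L tau is incubated with compound and heparin for 6 hr at 37 C, and Thioflavin T fluorescence then reports fibril load.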
Numbers stand for hits; - = inactive; ? = inconclusive; . = no result shown; [ ] = dose if it differs, or a comment. Unless noted, calls follow the shape of the dose curve; as a rule, active = well fitted curve in the direction sought with a large enough effect; inconclusive = small, poorly fitted or top-dose-only effect, or another doubt; inactive = no such curve, though single readings can be large; an effect the other way counts as inactive or inconclusive.

SMILES	Tau fibril FP	TRb-SRC2 inh	Tau fluor cs	TR SRC2 fluor cs	Tau ThT inhib
Cc1cc(O)c2c(c1)C(=O)c1cccc(O)c1C2=O	-	-	-	-	?
Cc1ccc(/C=C/c2onc(C)c2S(=O)(=O)N2CCC(C(=O)N3CCC(N(C)C(C)C)CC3)CC2)cc1	-	-	-	-	-
O=C1/C(=C\c2ccco2)SC(=S)N1Cc1ccccc1	-	-	?	-	?
CC(Nc1cccc2ccccc12)C(=O)N/N=C/c1ccc([N+](=O)[O-])cc1 (stereo unspecified)	?	-	7.94µM[quencher]	-	?
O=C(Cn1c(=O)n(Cc2ccc3c(c2)OCO3)c(=O)c2ccccc21)Nc1cccc(Cl)c1	28µM	-	?	-	?
CC(=O)OCC1OC(C#Cc2ccccc2)C=CC1OC(C)=O (stereo unspecified)	?	-[11.2 µM]	-[11.6 µM]	-[11.2 µM]	?
O=C(Nc1ccc(F)cc1Cl)c1cnc(N2CCOCC2)c2ccccc12	-	-	-	11.2µM[quencher]	-
CCCC(=O)Nc1nc(C)c(-c2csc(Nc3ccccc3C)n2)s1	?	-	-	-	?
N#Cc1c(NC(NC(=O)c2ccco2)C(=O)c2ccccc2)sc2c1CCCC2 (stereo unspecified)	-	-	?	-	?
CC(=O)/C(N=Nc1ccc2c(c1)OCO2)=C(\C)O	-	-	-	-	3.5µM
NCCCCNS(=O)(=O)c1cccc2c(Cl)cccc12	-	-	-	-	-
COC(=O)C1=C(C)N(CCc2ccccc2)C(=O)/C1=C\c1ccco1	-	-	-	-	18µM
Oc1csc(Cc2nc(-c3ccccc3F)cs2)n1	-	-	?	-	14µM
CCc1ccc(Nc2cc(C(=O)NCCCN(C)c3ccccc3)c3ccccc3n2)cc1	-	-	?	-	-
Cc1[nH]c(N=Nc2ccccc2)nc1N=Nc1ccccc1	-	-	?	-	3.5µM
CCOC(=O)CN1C(=O)Nc2ccc(Br)cc2C1c1ccccc1 (stereo unspecified)	-	-	-	-	-
CCCCN(CCCNC(=O)c1cc(Nc2ccc(OC)cc2)nc2ccccc12)Cc1ccccc1	-	-	3.98µM[quencher]	-	-
Cc1cc2ccccc2n1CCNC(=O)C(C)Oc1ccccc1 (stereo unspecified)	?	50µM	-	?	?
COC(=O)/C=C/C(C)=C/C=C/C(C)=C/C=C/C=C(C)/C=C/C=C(C)/C=C/C(=O)O	?	-	-	-	13µM
CC(=O)Nc1ccc(C(=O)Nc2ccc3c(c2)N(C2CCCC2)C(=O)c2ccccc2S3)cc1	13µM	-	?	-	-
Cc1[nH][nH]c(=O)c1C(c1ccc(N(C)C)c(Br)c1)c1c(C)[nH][nH]c1=O	-	-	-	-	?
O=C1N=C(N2CCN(c3ccccc3)CC2)S/C1=C\c1ccco1	-	-	-	-	14µM
Cc1nc2ccn(Cc3ccco3)c(=O)c2cc1C(=O)N1CCN(c2ccccc2F)CC1	-	-	-	-	-
Cc1c(N=NC2=C(O)CCCC2=O)c(=O)n(-c2ccccc2)n1C	?	-	-	-	14µM
Cc1ccc(-c2nc(-c3cc4cccc(OCc5cccc(F)c5)c4oc3=O)no2)cc1	-	-	-	-	-
SMILES	Tau fibril FP	TRb-SRC2 inh	Tau fluor cs	TR SRC2 fluor cs	Tau ThT inhib
CCOc1ccccc1NC(=O)c1c(NC(=O)c2cccc(C)c2)sc2c1CCCC2	-	-	-	-	-
CCCCC(=O)Nc1nc(C)c(-c2csc(Nc3cc(Cl)ccc3OC)n2)s1	-	-	?	-	?
COc1ccc(NC(=O)c2cncc(Br)c2)cc1S(N)(=O)=O	-	-	-	-	-
CCOC(=O)C1CCN(C(c2cccc(F)c2)c2c(O)cc(C)n(Cc3ccco3)c2=O)CC1 (stereo unspecified)	-	-	-	-	?
Cc1cc(C(=O)Nc2sc3c(c2C#N)CCCC3)no1	-	-	-	-	-
Cc1cc2c(NC(=O)Nc3ccc(C(C)(C)C)cc3)cccc2nn1	35µM	-	16µM[quencher]	-	-
O=C(O)CCN1C(=O)/C(=C\c2ccncc2)SC1=S	-	-	-	-	-
O=C(O)c1ccc(-c2ccc(/C=N/Nc3ccc([N+](=O)[O-])cc3)o2)cc1	-[0.0958 µM]	-	-[0.0958 µM]	-	.
N#C/C(=C\c1ccc(-c2ccccc2Cl)o1)C(=O)Nc1nc2ccccc2s1	-	-	-	-	3.5µM
CNc1ccc(/C=C/C(=O)c2ccc3c(c2)OCCO3)cc1[N+](=O)[O-]	-	-	?	-	2.51µM
O=C(Nc1cccc(Cl)c1)c1cc(-c2ccc3c(c2)OCO3)on1	?	-	-	-	?
CC1(OC(=O)C2CCCC2)C(=O)C=C2C=C(c3ccsc3)N(CCc3ccccn3)C=C2C1=O (stereo unspecified)	?	-[11.2 µM]	-[11.6 µM]	-[11.2 µM]	4µM
CNc1ccc(/C=C/C(=O)c2ccc(C)cc2)cc1[N+](=O)[O-]	-	-	-	-	3.16µM
CN=c1scc(C)n1/N=C/c1ccc(O)cc1O	-	-	?	-	16µM
Cc1cc(C(=O)COC(=O)c2cc(O)c3ccccc3c2O)c(C)n1CC1CCCO1 (stereo unspecified)	?	-	?	-	14µM
O=[N+]([O-])/C=C\c1ccc(N2CCCC2)c(F)c1	-	-	?	-	16µM
CC1(C)CC(=O)C2=C(C1)N=C1c3ccccc3C(=O)C1C2c1ccc(Cl)cc1 (stereo unspecified)	-	-	?	-	?
O=c1cc(-c2ccc(O)c(O)c2)oc2ccccc12	?	-	?	-	18µM
Cc1ccc(/C=N/Nc2cc(C)nc(NCc3ccccc3)n2)cc1	?	-	?	-	?
Cn1nc([N+](=O)[O-])c(C(C#N)c2nc3ccccc3n2C)c(Cl)c1=O (stereo unspecified)	-	-	?	-	15.8µM
COC(=O)[C@H](C)NC(=O)C/C=C\[C@@H](C)[C@H]1C=C[C@H](O)[C@@H](CO)O1	-[11.6 µM]	-[11.2 µM]	-[11.6 µM]	-[11.2 µM]	-[11.5 µM]
CCCc1nc2c(=O)n(C)c(=O)nc-2n(C)n1	?	?	-	-	14.1µM
COc1ccc(NC(=O)CSc2cc(-c3ccccc3)nc(C)n2)cc1	-	-	-	8.9µM[quencher]	-
COc1ccc(C(CC(=O)Nc2ccc(F)c(Cl)c2)N2Cc3ccccc3C2=O)cc1OC (stereo unspecified)	-	-	?	-	-
CCCCCC(=O)Nc1nc(C)c(-c2csc(Nc3ccccc3OC)n2)s1	?	-	11.2µM[quencher]	-	?

Screening results as filed in PubChem.
